Source: PubChem (National Center for Advancing Translational Sciences (NCATS))
Pf growth 48h = inhibits P. falciparum growth in the first generation, 48 h; AID 504832; actives 5.9% (n = 310,000); P. falciparum luciferase growth in erythrocytes, 48 h; Potency, µM (highest dose often 28.7 µM), without a hit: top-dose activity change, negative = inhibition, actives largely listed as inhibitors; also: % is scaled to controls: 0 for no effect and ±100 for the full control effect
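Compounds are pin-transferred into medium, infected erythrocytes (2% hematocrit, 0.1% parasitemia final) are added, and plates sit one parasite generation at 37 C in 5% CO2. Detection reagent is then added and luminescence measured.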
Pf growth 96h = inhibits malaria parasite growth, 96 h; P. falciparum luciferase reporter growth, 96 h; Potency, µM (doses to about 28.7 µM), inactives show top-dose activity change, negative = inhibition, most hits filed as inhibitors; actives 6.9% (n = 320,000); AID 504834; also: % is scaled to controls: 0 for no effect and ±100 for the full control effect
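Parasite growth measured via integrated firefly luciferase reporter in P. falciparum. Infected erythrocytes at 2% hematocrit, 0.05% parasitemia final were treated 96 hours at 37 C under 5% CO2, and luminescence was read.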
AMA1 RON2 block = AMA1-RON2 (P. falciparum) interaction inhibition; AlphaScreen AMA1-biotinylated RON2 peptide binding; Potency, µM (titrated, usually from 58.2 µM), inactives show top-dose activity change, negative = inhibition, usual class: inhibitors; actives 0.2% (n = 360,000); AID 720542;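 also: 0% = vehicle wells and -100% = peptide control; nearly all actives have a fitted effect of over 45% in size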
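AMA1 (3D7) with his tag at 25 nM final met compounds first, then biotinylated RON2 peptide at 25 nM; detection used donor plus acceptor beads, 10 µg/mL apiece, read by AlphaScreen after 30 min at room temperature.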
Sm TGR inh = blocks Schistosoma mansoni thioredoxin glutathione reductase; Potency, µM (series often up to 114 µM), inactives show top-dose activity change, negative = inhibition, most hits filed as inhibitors; Q962Y6; purified TGR, DTNB reduction, TNB absorbance 405 nm; actives 3% (n = 360,000); also: % is scaled to controls: 0 for no effect and ±100 for the full control effect; nearly all actives have a fitted effect of over 60% in size
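First, TGR (20 nM dispensed) and NADPH were mixed with compound. Second, a 15 min room-temperature incubation followed. Third, further NADPH and then DTNB were added to start the reaction. Finally, TNB absorbance was monitored kinetically.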
NS1 function inh = blocks influenza NS1 protein function. Potency, µM (doses to about 46.1 µM), for inactives: at the top dose activity, positive = more growth. actives 0.4% (n = 270,000). AID 2326; calls by dose curve; also: actives are rising curves; nearly all actives have a fitted effect of over 50% in size
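S. cerevisiae expressing influenza A NS1, grown in glucose, washed, then diluted 1:100 into pH 6.0 -URA galactose medium with 23 nl compound. Growth recovery read as OD600; NS1-free strain serves as control.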
Numbers without * were called inactive; [ ] = remark or other dose. Shown are actives, neighbours in structure and some others; about 11% of the full set was active somewhere. Unless noted, calls follow the shape of the dose curve; as a rule, active = well fitted curve in the direction sought with a large enough effect; inconclusive = small, poorly fitted or top-dose-only effect, or another doubt; inactive = no such curve, though single readings can be large; an effect the other way counts as inactive or inconclusive. Potency is read from the fitted curve at half-maximal effect.

Results for O=C(C[n+]1cccc2ccccc21)c1ccc(NC(=O)c2ccccc2)cc1 ?
Pf growth 48h: 2.08µM*; Pf growth 96h: inconclusive; AMA1 RON2 block: -5.3%; Sm TGR inh: -2.9%

Results for C=C1C(=O)O[C@@H]2[C@@H]1CC/C(C)=C\CC[C@@]1(C)O[C@H]21 ?
Pf growth 48h: inconclusive; Pf growth 96h: 9.53µM*

How did CCN1CCCC1CN(Cc1cc2ccc(C)cc2[nH]c1=O)C(=S)Nc1cccc(OC)c1 (centres undefined) do in these assays?
Pf growth 48h: 10.4µM*; Pf growth 96h: 15.1%; AMA1 RON2 block: -10.4%[11.6 µM]; Sm TGR inh: 4.2%; NS1 function inh: -0.6%

Results for CCCCCc1cc(O)c2c(C)cc(=O)oc2c1 ?
Pf growth 48h: 2.62µM*; Pf growth 96h: 5.5%; AMA1 RON2 block: -1.3%; Sm TGR inh: -2.0%; NS1 function inh: -16.2%

How did CCOc1ccc(C(C(=O)NCC2CCCO2)N(CCc2cccc(C)c2)C(=O)c2snc(C(N)=O)c2N)cc1 (centres undefined) do in these assays?
Pf growth 48h: 9.28µM*; Pf growth 96h: -0.8%; AMA1 RON2 block: -16.2%; Sm TGR inh: -12.5%; NS1 function inh: 13.7%

What do the screens show for `Cc1ccc(N(C(=O)Cc2c[nH]c3ccccc23)C(C(=O)NC2CCCCC2)c2ccco2)cc1` (centres undefined)?
Pf growth 48h: 10.4µM*; Pf growth 96h: inconclusive; AMA1 RON2 block: -7.1%; Sm TGR inh: -2.3%; NS1 function inh: 5.3%

Results for Cc1ccc(Sc2ccc(N3CCCC(C(=O)Nc4ccc(F)cc4)C3)nn2)cc1 (centres undefined) ?
Sm TGR inh: -0.5%

What do the screens show for `Cc1ccccc1Cn1nc(C)c(NC(=O)c2noc3c2CCc2ccccc2-3)c1C`?
Pf growth 48h: inconclusive; Pf growth 96h: 1.17µM*; AMA1 RON2 block: -5.9%; Sm TGR inh: -7.4%; NS1 function inh: -100.5%

What do the screens show for `C=CCn1cnc2c(c1=O)c1nc3ccccc3nc1n2/N=C/c1cc(OC)c(OC)c(OC)c1`?
Pf growth 48h: 3.7µM*; Pf growth 96h: 5.86µM*; AMA1 RON2 block: -7.6%; Sm TGR inh: 0.0%; NS1 function inh: 5.8%

What do the screens show for `Cc1ccccc1Cn1c(=O)n(-c2ccccc2)c(=O)c2ccc(C(=O)NCc3ccco3)cc21`?
Pf growth 48h: -5.6%; Pf growth 96h: 8.28µM*; Sm TGR inh: -15.1%; NS1 function inh: 10.7%

What do the screens show for `CCOC(=O)[C@H]1O[C@@H]1C(=O)N[C@@H](CC(C)C)C(=O)NCCC(C)C`?
AMA1 RON2 block: 0.0%; Sm TGR inh: inconclusive; NS1 function inh: 1.7%

How did CC(C)COc1nc2c(c(=O)n(C)c(=O)n2C)n1C do in these assays?
Pf growth 48h: -4.2%; Pf growth 96h: inconclusive; AMA1 RON2 block: -0.3%; Sm TGR inh: 16.6%; NS1 function inh: -2.2%

Results for Cc1ccc(C2(C)NC(=O)N(CC(=O)N(Cc3ccccc3)C(C)(C)C)C2=O)cc1 (centres undefined) ?
Pf growth 48h: inconclusive; Pf growth 96h: inconclusive; AMA1 RON2 block: 0.8%; Sm TGR inh: -2.9%; NS1 function inh: 5.8%

How did O=c1[nH]cnc2c1ncn2-c1ccc(N(CCO)CCO)cc1 do in these assays?
AMA1 RON2 block: 0.5%

How did CC1=C(C(=O)Nc2cccnc2)C(c2ccccc2)n2nc(SCc3ccccc3F)nc2N1 (centres undefined) do in these assays?
Sm TGR inh: -9.2%

How did O=C(C[n+]1ccccc1)c1ccc(NC(=O)c2ccccc2)cc1 do in these assays?
Pf growth 48h: inconclusive; Pf growth 96h: inconclusive; AMA1 RON2 block: 0.0%; Sm TGR inh: -25.3%; NS1 function inh: 1.9%

How did COc1ccccc1N1CCN(C(=O)NCc2ccc(Cl)cc2)CC1 do in these assays?
Pf growth 48h: -5.0%; Pf growth 96h: 24.1%; AMA1 RON2 block: -3.5%; Sm TGR inh: -13.5%; NS1 function inh: -38.2%

How did O=C1NC2(CCc3ccccc3C2)C(=O)N1CCOc1cccc(Cl)c1 (centres undefined) do in these assays?
Pf growth 48h: 3.4%; Pf growth 96h: 19.7%; AMA1 RON2 block: 3.9%; Sm TGR inh: 5.6%; NS1 function inh: -30.1%

Results for CCn1c(SCC(=O)Nc2ccc(Cl)cc2)nc2nc3c(cc2c1=O)CCCC3 ?
Pf growth 48h: inconclusive; Pf growth 96h: 13.1µM*; AMA1 RON2 block: -10.4%; Sm TGR inh: -2.4%; NS1 function inh: 13.4%

Results for COc1cccc(NC(=O)c2oc3ccccc3c2NC(=O)c2ccccc2C)c1 ?
Sm TGR inh: -9.5%

How did CCCCCCCNC(=O)C1(CC2CC(c3ccc(Cl)cc3)=NO2)CCN(C(=O)CCCCCBr)CC1 (centres undefined) do in these assays?
Pf growth 48h: 32.0%; Pf growth 96h: 11.7µM*; AMA1 RON2 block: -0.5%; Sm TGR inh: -23.2%; NS1 function inh: -31.1%

What do the screens show for `CCOC(=O)c1c(-c2ccccc2)csc1NC(=O)C(C)NCc1ccco1` (centres undefined)?
Pf growth 48h: inconclusive; Pf growth 96h: 13.1µM*; AMA1 RON2 block: -26.1%; Sm TGR inh: -17.0%; NS1 function inh: 12.9%

Results for CC(C)CN(CCCNC(=O)CN1C(=O)COc2ccc(S(=O)(=O)N3CCOCC3)cc21)CC(C)C ?
Pf growth 48h: 4.6%; Pf growth 96h: inconclusive; AMA1 RON2 block: 11.2%; Sm TGR inh: -5.6%; NS1 function inh: 3.3%

What do the screens show for `CCOc1cccc(N2C(=O)CC(N(CCc3ccc(OC)c(OC)c3)C(=O)CC)C2=O)c1` (centres undefined)?
Pf growth 48h: 0.0%; Pf growth 96h: 5.86µM*; AMA1 RON2 block: -10.9%; Sm TGR inh: -22.7%; NS1 function inh: -11.0%

How did CCc1cccc(C)c1NC(=O)CSc1nnc(CC)n2c1cc1occc12 do in these assays?
Sm TGR inh: 1.1%

Results for c1ccc(-c2cc(N3CCOCC3)nc3ccccc23)cc1 ?
Pf growth 48h: 2.6%; Pf growth 96h: -8.7%; AMA1 RON2 block: -0.6%; Sm TGR inh: 3.1%; NS1 function inh: -52.1%

How did COCCCn1c(=O)/c(=C\c2ccccc2OC(C)C)s/c1=C(/C#N)C(=O)Nc1ccc(C(=O)O)cc1 do in these assays?
Pf growth 48h: 1.85µM*; Pf growth 96h: 1.47µM*; AMA1 RON2 block: -13.0%; Sm TGR inh: 22.0%; NS1 function inh: 3.1%

What do the screens show for `O=C(C[C@@H]1C/C=C\CCC(=O)O[C@H](c2ccccc2)CNC1=O)N[C@H](CO)Cc1ccccc1`?
AMA1 RON2 block: -3.1%

What do the screens show for `C=CCn1c(SCC(=O)N2CCOCC2)nc2sc(C)c(C)c2c1=O`?
Pf growth 48h: -24.3%; Pf growth 96h: 10.5%; AMA1 RON2 block: 1.0%; Sm TGR inh: 6.7%; NS1 function inh: -2.9%

How did O=C(NCc1ccccc1Cl)c1cc(=O)[nH]c2ccc(S(=O)(=O)N3CCCCC3)cc12 do in these assays?
Sm TGR inh: 0.0%

How did CC(=O)C1CCC2C3CC(O)C4=CC(=O)CCC4(C)C3C(=O)CC12C (centres undefined) do in these assays?
AMA1 RON2 block: 5.0%

Results for Clc1nc(-c2cccnc2)nc2scc(-c3ccccc3)c12 ?
Pf growth 48h: 11.7µM*; Pf growth 96h: 1.04µM*; AMA1 RON2 block: 8.6%; Sm TGR inh: -3.2%; NS1 function inh: -6.7%
